NS1 function inh: influenza NS1 inhibition | Potency, µM (top dose mostly 46.1 µM), for inactives: at the highest dose activity, positive = more growth | actives 0.4% (n = 270,000); calls by dose curve; further: potency means the concentration at half of the fitted maximal effect; actives are rising curves; nearly all actives have a fitted effect of over 50% in size
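OD600 was taken as the measure of yeast growth restored by compound in an NS1-expressing S. cerevisiae strain. Cells had been washed out of glucose medium and diluted 1:100 into galactose -URA medium, pH 6.0.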
Shiga inhibitor: Shiga toxin inhibition; Vero cells, Shiga toxin protein synthesis inhibition reporter; inhibition, % at 38.7 µM; actives 9.2% (n = 290,000); in the data active means inhibition mostly above about 28%, no sharp cut-off; inactive means mostly below about 43%; further: 0% is about no effect
Cycloheximide cs: counter-screen hit for Shiga toxin inhibitors, cycloheximide | actives 12% (n = 300,000) | AID 2314 | cell reporter, cycloheximide protein synthesis inhibition counterscreen | max response, %; in the data active means max response mostly above about 13%, no sharp cut-off; inactive means mostly below about 14%; further: read at 38.3 µM for the half of the compounds with a filed dose; 0% is about no effect
FBPA Giardia inh: blocks Giardia fructose-bisphosphate aldolase activity; A8B2U2; purified Giardia FBPA; Potency, µM (series often up to 59.6 µM), inactives show at the highest dose activity, negative = inhibition, hits mostly inhibitors; actives 0.71% (n = 290,000); further: potency means the concentration at half of the fitted maximal effect; on the % scale 0 is the no-effect control and ±100 the full control effect; nearly all actives have a fitted effect of over 55% in size
Target sequence (A8B2U2 whole entry, looked up): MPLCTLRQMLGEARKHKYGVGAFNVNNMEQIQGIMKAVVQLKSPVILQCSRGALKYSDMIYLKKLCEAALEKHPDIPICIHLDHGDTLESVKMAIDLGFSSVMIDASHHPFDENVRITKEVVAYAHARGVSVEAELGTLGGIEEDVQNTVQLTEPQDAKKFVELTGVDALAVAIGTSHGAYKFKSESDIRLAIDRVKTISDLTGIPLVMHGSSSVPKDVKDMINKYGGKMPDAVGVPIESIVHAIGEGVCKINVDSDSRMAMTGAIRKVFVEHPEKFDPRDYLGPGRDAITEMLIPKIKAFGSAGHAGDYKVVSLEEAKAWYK
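40 nM FBPA preincubated 10 min at RT with compound (up to 57.5 uM final), then substrate plus GAPDH/TPI/NAD/arsenate coupling and diaphorase/resazurin added. Fluorescence read after 20 min at RT, 525/598 nm.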
Pf growth 96h: P. falciparum growth inhibition at 96 hour, primary screen for plastid delayed-death inhibitors. P. falciparum luciferase reporter growth, 96 h. Potency, µM (titrated, usually from 28.7 µM), for the others: at the top dose activity change, negative = inhibition, hits mostly inhibitors. actives 6.9% (n = 320,000). AID 504834; further: potency means the concentration at half of the fitted maximal effect; on the % scale 0 is the no-effect control and ±100 the full control effect
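Erythrocytes infected with luciferase-expressing P. falciparum were dispensed at 2% hematocrit and 0.05% parasitemia (final), then incubated with compounds 96 hours at 37 C in 5% CO2. Luminescence after detection reagent addition reported growth.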
Pf growth 48h: P. falciparum growth inhibition at 48 hours (one generation); P. falciparum luciferase growth in erythrocytes, 48 h; Potency, µM (top dose mostly 28.7 µM), for inactives: at the highest dose activity change, negative = inhibition, usual class: inhibitors; actives 5.9% (n = 310,000); AID 504832; further: potency means the concentration at half of the fitted maximal effect; on the % scale 0 is the no-effect control and ±100 the full control effect
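Luminescence readout; reporter = integrated firefly luciferase in P. falciparum. RBC culture at 2% hematocrit, 0.1% parasitemia final, 37 C/5% CO2; decreased signal taken as growth inhibition.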
* = called active by the depositor; u = inconclusive; x = no result given; [ ] = another dose, or the depositor's remark. Rows were chosen to be rich in hits. Some 21% of all compounds tested hit in one or more screens of this group. Unless noted, the call rests on the fitted dose curve; in most records, active means well fitted curve in the direction sought with a large enough effect; inconclusive means small, poorly fitted or top-dose-only effect, or another doubt; inactive means no such curve, though single readings can be large; an effect the other way counts as inactive or inconclusive.

SMILES	NS1 function inh	Shiga inhibitor	Cycloheximide cs	FBPA Giardia inh	Pf growth 96h	Pf growth 48h
O=C(O)c1cccc(COc2ccc3c(c2)CCC3)c1	-59%	44	35*	u	29%	u
CCOC(=O)COc1ccc2c3c(c(=O)oc2c1C)CCC3	-7%	27	15*	2%	20%	15%
COC(Cc1ccccc1N1CCCC1=O)OC	-9%	-11	-3	4%	-32%	8%
CN(C(=O)c1cccc(Nc2ccc(-c3ccc4c(c3)OCCO4)nn2)c1)C1CCCCC1	u	64*	53*	0%	39%	u
O=c1[nH]c(/C=C\c2ccc(O)c(O)c2)nc(O)c1[N+](=O)[O-]	11%	-10	2	u	-18%	-16%
CCCCOc1ccc(N2CC(C(=O)NCCc3ccc(OC)c(OC)c3)CC2=O)cc1 (centres undefined)	x	6	7	3%	12µM*	-15%
CC(=O)N1C2(C=CC1(C)C(=O)NCCN1CCOCC1)CCCCC2 (centres undefined)	x	x	x	0%	x	x
CCOC(=O)C1=C(C)NC(SCC(=O)Nc2nc(C)cs2)=C(C#N)C1c1cccs1 (centres undefined)	6%	24	12	-12%	u	2.1µM*
C=CCOC(=O)C1=C(C)NC(SCC(=O)N(CC)CC)=C(C#N)C1c1ccccc1 (centres undefined)	19%	-8	2	1%	73%	u
O=S(=O)(c1ccc2nc(N3CCN(c4ccc(F)cc4)CC3)ccc2c1)N1CCCCC1	7%	-3	-1	x	13µM*	3%
CCOc1ccc(C(=O)COC(=O)CC)cc1	2%	42*	23*	0%	u	-14%
O=C(CCC(=O)N1CCOCC1)c1ccc(F)cc1	x	55*	24*	0%	16%	81%
C(=N\NCc1ccccc1)/c1ccc2nccnc2c1	3%	64*	37*	-2%	109%	194%
Cc1ccc2c3c([nH]c2c1C)-c1nonc1CC3	3%	44*	20*	-12%	-31%	245%
C#CCOCCOCCOCCNc1nc(N2CCOCC2)nc(N2CCN(C(=O)[C@H](CCC(=O)O)n3cc(C(N)[C@H](C)CC)nn3)CC2)n1 (some centres undefined)	5%	-14	-2	-3%	10%	1%
CC(OC(=O)CCN=C1NS(=O)(=O)c2ccccc21)C(=O)Nc1ccc(N(C)C)cc1 (centres undefined)	x	x	x	x	u	1%
O=C(C1CCCN(c2ncnc3c2nc2n3CCCCC2)C1)N1CCN(c2ccc(F)cc2)CC1 (centres undefined)	-27%	-13	-4	-7%	u	9.3µM*
C/C(=N/NC(=O)C(O)(c1ccccc1)c1ccccc1)c1ccc([N+](=O)[O-])o1	x	-8	-5	-29%	185%	u
COc1ccc(C(=O)NCc2nnc(SCC(=O)NC3CCCC3)o2)cc1	-9%	0	12	2%	28%	-11%
Cc1cc(C(=O)OCC(=O)Nc2ccccc2F)c(C)o1	-6%	98*	15*	1%	98%	38%
CC(C)CC(=O)Nc1cccc2c1C(=O)N(c1ccccc1)C2=O	-8%	7	-3	2%	-15%	-16%
O=C(COC(=O)CCC(=O)c1ccc(Cl)cc1)NC1CC1	x	-8	0	8%	19%	19%
CCn1ccc(C(=O)Nc2sc3c(c2C(=O)OC)CCC3)n1	-18%	16	10	x	12µM*	u
Cn1c(=O)[nH]c(=O)c2c1nc(Br)n2Cc1cccc(Br)c1	13%	-6	0	-5%	u	-18%
O=C(COC(=O)c1ccc(F)cc1F)Nc1cccc(S(=O)(=O)N2CCOCC2)c1	x	x	x	x	37%	74%
SMILES	NS1 function inh	Shiga inhibitor	Cycloheximide cs	FBPA Giardia inh	Pf growth 96h	Pf growth 48h
OC(COCc1ccc(Cl)cc1)CN1CC=C(c2ccccc2)CC1 (centres undefined)	-46%	-10	-4	u	3.3µM*	9.3µM*
Cc1cc(C(=O)N/N=C/c2ccco2)c2ccccc2n1	7%	-6	-2	0%	u	4%
CCC(=O)N1CCc2cc(S(=O)(=O)CCC(=O)Nc3ccc(C)cn3)ccc21	3%	9	-5	7%	u	-9%
CCCNC(=O)C1CC(=O)N(c2ccc(OCc3ccc(F)cc3)cc2)C1 (centres undefined)	-3%	112*	33*	4%	u	243%
COc1ccc2nc(N/C(N)=N/C(=S)Nc3ccccc3)nc(C)c2c1	x	69*	24*	2%	3%	u
CN(CC(=O)Nc1ccccc1C(F)(F)F)C(=O)c1ccc(N2C(=O)CCC2=O)cc1	x	x	x	x	28%	2%
CC(C)(C)CN1CCNC(=O)C1CC(=O)NCCN1CCCc2ccccc21 (centres undefined)	-4%	-2	1	-23%	83%	-18%
Cc1ccc(CSc2nc3ccncc3[nH]2)cc1	-5%	-3	15	-13%	u	x
CCOCCCn1c(N)c(C(=O)Nc2sc3c(c2C(=O)OC)CCCC3)c2nc3ccccc3nc21	u	12	2	u	u	15µM*
COc1cc(/C=C/c2nnc3c4ccccc4ncn23)cc(OC)c1OC	0%	14	14*	-14%	u	9.3µM*
CC(C)CC(=O)Nc1cc2nn(-c3ccccc3)nc2cc1Cl	-5%	115*	74*	-8%	113%	x
OCCNc1ncnc2c1c(-c1ccccc1)c(-c1ccccc1)n2Cc1ccco1	18%	-4	-3	15%	-15%	x
CCC(NC(C)C)C(O)c1ccc(O)c(O)c1 (centres undefined)	0%	16	-2	2.8µM*	u	u
CCOC(=O)c1sc2nc(C)nc(Nc3ccc(OC)cc3)c2c1C	-3%	30	5	4%	-1%	-3%
O=C(Nc1cc(Cl)ccc1Cl)c1noc2c1CCCC2	u	-2	2	-1%	8%	21%
Cc1nnc2ccc(N3CCOCC3)nn12	8%	-10	-4	4%	31%	12%
C(=C\c1nnc2c3ccccc3ncn12)/c1ccccc1	-45%	61*	51*	-17%	166%	129%
O=C(O)c1cccc(S(=O)(=O)Nc2ccc(OCc3ccccc3)cc2)c1	29%	2	-3	-4%	3%	9%
CC(C)CCn1c(N)c(C(=O)OCC2CCCO2)c2nc3ccccc3nc21 (centres undefined)	-209%	24	1	-14%	u	u
CCC(=O)c1ccc(OCC(=O)O)cc1	4%	35	-3	u	u	6%
N#CC1=C(N)Oc2c(c(=O)oc3ccccc23)C1c1ccc(OC(=O)N2CCOCC2)cc1 (centres undefined)	-111%	-17	9	-3%	12µM*	9.3µM*

High-throughput results (PubChem)
